Source: PubChem BioAssay (NCI)
Where “and” joins values, the source holds several entries; their conditions need not be identical. Equal entries are not always repeated. The panel holds about 79,000 compounds, 15% with a hit somewhere; the sample as a whole holds those more often. Some compounds were tested as several samples or in several runs, with calls that do not always agree. Calls of active or inactive are those of the source. Rule as the data show it: active = growth inhibition above about 70%; inactive = the rest.

Columns and labels:
[1] = NCI Yeast Anticancer Drug Screen. Data for the sgs1 mgt1 strain (AID 161);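 also: 0% = growth of cultures given vehicle only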; conditions: S. cerevisiae sgs1 mgt1 strain, stronger effect = higher value
Procedure, shortened: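 This yeast growth screen uses a strain with defined DNA-repair lesions; compound-treated growth is compared with vehicle-treated growth.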

[2] = NCI Yeast Anticancer Drug Screen. Data for the CLN2oe strain (AID 163);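 also: 0% = growth of vehicle-only control cultures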; conditions: S. cerevisiae CLN2oe strain, stronger effect = higher value
Procedure, shortened: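 Compound-treated yeast; growth vs vehicle ctrl = % inhibition. Genetically altered strain (cell-cycle control).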

[3] = NCI Yeast Anticancer Drug Screen. Data for the cln2 rad14 strain (AID 165);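 also: 0% = growth equal to vehicle treated cultures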; conditions: S. cerevisiae cln2 rad14 strain, stronger effect = higher value
Procedure, shortened: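 Growth inhibition, relative to vehicle-treated controls, is the read-out. The test organism is a yeast strain with defined genetic alterations, cln2 rad14.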

[4] = NCI Yeast Anticancer Drug Screen. Data for the bub3 strain (AID 167); conditions: S. cerevisiae bub3 mutant strain, stronger effect = higher value
Procedure, shortened: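 Whole-cell yeast assay. The mutant strain was incubated with compounds, and growth inhibition was determined by comparison with vehicle-treated cells.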

[5] = NCI Yeast Anticancer Drug Screen. Data for the wt2 strain (AID 169);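 also: 0% = growth of vehicle-treated yeast cultures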; conditions: S. cerevisiae wt2 strain growth inhibition, stronger effect = higher value
Procedure, shortened: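 Compound exposure of yeast; growth compared with vehicle controls; inhibition reported.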

[6] = NCI Yeast Anticancer Drug Screen. Data for the mlh1 strain (AID 171);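 also: 0% = growth of vehicle-treated control cultures of the same strain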; conditions: S. cerevisiae mlh1 strain growth inhibition, stronger effect = higher value
Procedure, shortened: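 Compounds are applied to a genetically altered yeast strain, and its growth is compared with that of vehicle-treated cultures to give percent inhibition.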

[7] = NCI Yeast Anticancer Drug Screen. Data for the sgs1 strain (AID 173);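 also: 0% = growth of vehicle-only control cultures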; conditions: S. cerevisiae sgs1 mutant, stronger effect = higher value
Procedure, shortened: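 Compounds applied to genetically altered yeast; growth compared with vehicle-treated cultures to give % inhibition.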

[8] = NCI Yeast Anticancer Drug Screen. Data for the mlh1 rad18 strain (AID 175); conditions: S. cerevisiae mlh1 rad18 strain growth inhibition, stronger effect = higher value
Procedure, shortened: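 Cells of a genetically altered yeast strain, deficient in DNA damage repair, were treated with compound. Their growth was then compared with that of vehicle-treated cultures to give inhibition.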

[9] = NCI Yeast Anticancer Drug Screen. Data for the rad18 strain (AID 177); conditions: S. cerevisiae rad18 mutant growth inhibition, stronger effect = higher value
Procedure, shortened: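 Compounds are applied to a repair-deficient yeast strain, and growth is compared with that of vehicle-treated cultures to give percent inhibition.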

[10] = NCI Yeast Anticancer Drug Screen. Data for the wt1 strain (AID 149);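 also: 0% = growth of vehicle-treated wt1 cultures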; conditions: S. cerevisiae wt1 strain (SPY 50644) growth inhibition, stronger effect = higher value
Procedure, shortened: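 Measured: growth of wt1 yeast under compound versus vehicle treatment, reported as inhibition.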

[11] = NCI Yeast Anticancer Drug Screen. Data for the rad50EPP+ strain (AID 151);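 also: 0% = growth of vehicle-treated control cultures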; conditions: S. cerevisiae rad50 mutant strain, stronger effect = higher value
Procedure, shortened: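 rad50EPP+ yeast treated with test compounds. Readout: growth vs vehicle control.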

[12] = NCI Yeast Anticancer Drug Screen. Data for the mgt1 strain (AID 153); conditions: S. cerevisiae mgt1 mutant growth inhibition, stronger effect = higher value
Procedure, shortened: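 Growth inhibition relative to vehicle controls was scored for the mgt1 yeast strain after compound exposure.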

[13] = NCI Yeast Anticancer Drug Screen. Data for the rad50 strain (AID 155);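 also: 0% = growth of vehicle-only cultures of the same strain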; conditions: S. cerevisiae rad50 strain growth inhibition, stronger effect = higher value
Procedure, shortened: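 Growth of the mutant yeast was measured after compound exposure and referenced to vehicle-treated cultures.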

[14] = NCI Yeast Anticancer Drug Screen. Data for the mec2-1 strain (AID 157); conditions: S. cerevisiae mec2-1 strain, stronger effect = higher value
Procedure, shortened: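 Growth inhibition is read against vehicle-treated controls after compound exposure of the mec2-1 yeast strain, which is defective in DNA damage repair or cell cycle control.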

[15] = NCI Yeast Anticancer Drug Screen. Data for the rad14 strain (AID 159);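 also: 0% = growth of vehicle-treated control cultures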; conditions: S. cerevisiae rad14 strain growth inhibition, stronger effect = higher value
Procedure, shortened: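 Here, inhibition of yeast growth was measured after compound exposure, using a strain with a genetic defect in DNA damage repair and vehicle-treated cultures as the reference.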

[16] = at 5.0 µM (retest, dose inferred, filed as 0.5)
[17] = at 50.0 µM (retest, dose inferred, filed as 5.0)

Measured: growth inhibition

COc1ccc2cc(CN3CCC(C4CCN(Cc5ccc6cc(OC)ccc6c5)CC4)CC3)ccc2c1
inactive: [2]; at 1.2 µM 16% | [2]; at 3.7 µM 29% | [2]; at 11.0 µM 19% | [2]; at 33.0 µM 36% | [3]; [16] 19% | [3]; [17] -48% | [3]; at 50.0 µM 64.3% | [4]; at 1.2 µM -32% | [4]; at 3.7 µM -35% | [4]; [16] 19% | [4]; at 11.0 µM -28% | [4]; at 33.0 µM -20% | [4]; [17] 0% | [5]; at 1.2 µM 0% | [5]; at 3.7 µM 15% | [5]; at 11.0 µM 7% | [5]; at 33.0 µM -3% | [6]; at 1.2 µM -12% | [6]; at 3.7 µM -15% | [6]; at 11.0 µM -17% | [6]; at 33.0 µM -26% | [7]; at 1.2 µM 14% | [7]; at 3.7 µM 8% | [7]; at 11.0 µM 12% | [7]; at 33.0 µM 3% | [8]; [16] -8% | [8]; at 50.0 µM -19.2% | [9]; at 1.2 µM 0% | [9]; at 3.7 µM 0% | [9]; at 11.0 µM 3% | [9]; at 33.0 µM 22%
active: [1]; at 50.0 µM 83.2% | [2]; at 100.0 µM 98% | [4]; at 50.0 µM 89% | [4]; at 100.0 µM 98% | [5]; at 100.0 µM 98% | [6]; at 100.0 µM 97% | [7]; at 100.0 µM 98% | [8]; [17] 80% | [9]; at 100.0 µM 98%

C[Si](C)(C)Cc1ccccc1C(=O)O
active: [10]; at 100.0 µM 99% | [12]; at 100.0 µM 99% | [13]; [17] 80% | [13]; at 50.0 µM 97.7% | [13]; at 100.0 µM 98% | [14]; [17] 86% | [14]; at 50.0 µM 97% | [14]; at 100.0 µM 98% | [15]; at 100.0 µM 99% | [2]; at 100.0 µM 99% | [3]; [17] 86% | [3]; at 50.0 µM 98% | [4]; at 50.0 µM 97% | [4]; at 100.0 µM 97% | [6]; at 100.0 µM 99% | [7]; at 100.0 µM 99% | [8]; [17] 83% | [8]; at 50.0 µM 98.2% | [9]; at 100.0 µM 97%
inactive: [10]; at 1.2 µM 1% | [10]; at 3.7 µM 1% | [10]; at 11.0 µM 4% | [10]; at 33.0 µM 38% | [11]; at 1.2 µM -2% | [11]; at 3.7 µM 1% | [11]; at 11.0 µM 0% | [11]; at 33.0 µM 4% | [11]; at 100.0 µM 3% | [12]; at 1.2 µM 1% | [12]; at 3.7 µM 6% | [12]; at 11.0 µM -2% | [12]; at 33.0 µM 15% | [13]; at 1.2 µM 4% | [13]; at 3.7 µM 9% | [13]; [16] 2% | [13]; at 11.0 µM 4% | [13]; at 33.0 µM 56% | [14]; at 1.2 µM 4% | [14]; at 3.7 µM 4% | [14]; [16] 8% | [14]; at 11.0 µM 8% | [14]; at 33.0 µM 29% | [15]; at 1.2 µM 1% | [15]; at 3.7 µM -4% | [15]; at 11.0 µM 0% | [15]; at 33.0 µM 32% | [2]; at 1.2 µM 9% | [2]; at 3.7 µM 12% | [2]; at 11.0 µM 11% | [2]; at 33.0 µM 20% | [3]; [16] 33% | [4]; at 1.2 µM 6% | [4]; at 3.7 µM 8% | [4]; [16] 5% | [4]; at 11.0 µM 2% | [4]; at 33.0 µM 6% | [4]; [17] 17% | [6]; at 1.2 µM 3% | [6]; at 3.7 µM 12% | [6]; at 11.0 µM 3% | [6]; at 33.0 µM 42% | [7]; at 1.2 µM -1% | [7]; at 3.7 µM 1% | [7]; at 11.0 µM 5% | [7]; at 33.0 µM 65% | [8]; [16] -2% | [9]; at 1.2 µM 2% | [9]; at 3.7 µM 3% | [9]; at 11.0 µM 1% | [9]; at 33.0 µM 65%

COc1ccc2[nH]c3c(C)c4cc[n+](C)cc4c(C)c3c2c1
46% (inactive) and 77% (active): [6]; at 100.0 µM
active: [11]; at 11.0 µM 70% and 73% | [11]; at 33.0 µM 73% and 82% | [11]; at 100.0 µM 87% and 89%
11% (inactive) and 73% (active): [5]; at 100.0 µM
30% (inactive) and 79% (active): [4]; at 100.0 µM
41% (inactive) and 82% (active): [9]; at 100.0 µM
50% (inactive) and 82% (active): [7]; at 100.0 µM
inactive: [10]; at 1.2 µM 18% and 15% | [10]; at 3.7 µM 45% and 16% | [10]; at 11.0 µM 45% and 26% | [10]; at 33.0 µM 43% and 41% | [10]; at 100.0 µM 43% and 63% | [11]; at 1.2 µM 39% and 24% | [11]; at 3.7 µM 64% and 62% | [12]; at 1.2 µM 15% and 2% | [12]; at 3.7 µM 28% and 12% | [12]; at 11.0 µM 26% and 24% | [12]; at 33.0 µM 38% and 29% | [12]; at 100.0 µM 39% and 55% | [14]; at 1.2 µM 15% and 23% | [14]; at 3.7 µM 45% and 18% | [14]; [16] 9% and 3% | [14]; at 11.0 µM 53% and 27% | [14]; at 33.0 µM 44% and 36% | [14]; [17] 44% and 16% | [14]; at 50.0 µM 21.2% and 56.6% | [14]; at 100.0 µM 53% and 61% | [15]; at 1.2 µM 0% and 6% | [15]; at 3.7 µM 17% and 15% | [15]; at 11.0 µM 25% | [15]; at 33.0 µM 27% and 40% | [15]; at 100.0 µM 36% and 61% | [1]; [16] 18% and 28% | [1]; [17] 41% and 52% | [1]; at 50.0 µM 45.8% and 36.4% | [2]; at 1.2 µM 45% and -9% | [2]; at 3.7 µM 45% and 0% | [2]; at 11.0 µM 55% and -5% | [2]; at 33.0 µM 50% and 20% | [2]; at 100.0 µM 40% and 66% | [3]; [16] 2% and 24% | [3]; [17] 25% and 30% | [3]; at 50.0 µM 39.2% and 23.3% | [4]; at 1.2 µM 18% and 8% | [4]; at 3.7 µM 30% and 22% | [4]; [16] 19% and 2% | [4]; at 11.0 µM 28% and 23% | [4]; at 33.0 µM 33% and 32% | [4]; [17] 50% and 20% | [4]; at 50.0 µM 22.9% and 34.1% | [5]; at 1.2 µM -13% and -31% | [5]; at 3.7 µM -14% and -11% | [5]; at 11.0 µM -15% and -11% | [5]; at 33.0 µM -13% and 14% | [6]; at 1.2 µM 34% and 19% | [6]; at 3.7 µM 34% and 35% | [6]; at 11.0 µM 41% | [6]; at 33.0 µM 56% | [7]; at 1.2 µM 18% and 25% | [7]; at 3.7 µM 32% and 39% | [7]; at 11.0 µM 51% and 42% | [7]; at 33.0 µM 42% and 52% | [8]; [16] 23% and 19% | [8]; [17] 52% and 32% | [8]; at 50.0 µM 56.5% | [9]; at 1.2 µM 23% and 27% | [9]; at 3.7 µM 40% and 35% | [9]; at 11.0 µM 38% | [9]; at 33.0 µM 45% and 44%
